Results taken from PubChem BioAssay (Tox21).
A number with no mark means an inactive call. Results filed as inconclusive are left out. Where a call stands in place of a potency, no number is given. Calls of active or inactive are those of the source. Unless noted, the call rests on the fitted dose curve; in most records, active means well fitted curve in the direction sought with a large enough effect in the repeat runs; inconclusive means weak or mixed curves; inactive means no such curve, though single readings can be large; an effect the other way counts as inactive or inconclusive.

What was measured:
[1] = qHTS assay for small molecule agonists of the p53 signaling pathway (AID 651631; calls by dose curve; further: nearly all actives have a fitted effect of over 15% in size; further: potency means the concentration at half of the fitted maximal effect)
Summary of the method: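 Readout was fluorescence from the LiveBLAzer FRET substrate, applied for 2 h at room temperature after 16 h compound exposure at 37 °C. Cells were the p53RE-bla HCT-116 line, with beta-lactamase driven by p53 response elements.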

[2] = qHTS assay for small molecules that induce genotoxicity in human embryonic kidney cells expressing luciferase-tagged ATAD5 (AID 651632); further: nearly all actives have a fitted effect of over 15% in size
Summary of the method: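 Luminescence read-out: after 16 hr compound exposure at 37C, ATAD5-luciferase HEK293T cells received Amplite, 30 min RT, then CCD imaging. A rise in signal marks genotoxic stress.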

[3] = qHTS assay for small molecule agonists of the p53 signaling pathway - cell viability (AID 651633; calls by dose curve; further: nearly all actives have a fitted effect of over 30% in size)
Summary of the method: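 Viability counter-read: CellTiter-Glo luminescence (30 min, room temperature) in the same p53RE-bla plates. These plates had been exposed to compounds for 16 h at 37 C.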

[4] = qHTS assay for small molecules that induce genotoxicity in human embryonic kidney cells expressing luciferase-tagged ATAD5 - cell viability (AID 651634; calls by dose curve; further: nearly all actives have a fitted effect of over 25% in size)
Summary of the method: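 HEK293T ATAD5-luc cells, 2,000/well; compound 15.5 hr, 37C/5% CO2; CellTiter-Fluor 30 min, 37C; fluorescence read.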

[5] = qHTS assay for small molecule disruptors of the mitochondrial membrane potential - cell viability (AID 720634; calls by dose curve;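 further: human HepG2 liver cancer cells; nearly all actives have a fitted effect of over 20% in size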)
Summary of the method: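 Luminescence from CellTiter-Glo (ATP content) gave viability in HepG2 cells, read in the same wells as the MMP dye assay after 1 hr compound exposure at 37 C.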

[6] = qHTS assay to test for compound auto fluorescence at 535 nm (green) in HepG2 cells (AID 720675)
[7] = qHTS assay to test for compound auto fluorescence at 460 nm (blue) in HEK293 cells (AID 720678)
Summary of the method: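 Measured: blue fluorescence (Ex 405/Em 460 nm) of compound-treated HEK293 cells, incubated overnight at 37C with 5% CO2 and scaled to triamterene equivalents.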

[8] = qHTS assay to test for compound auto fluorescence at 590 nm (red) in HEK293 cells (AID 720679)
Summary of the method: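 Using HEK293 cells at 2,000 per well, the screen added 23 nL of each compound after cell attachment and incubated overnight (37C, 5% CO2). The plate reader then captured red-label fluorescence, Ex/Em 540/590nm.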

[9] = qHTS assay to test for compound auto fluorescence at 535 nm (green) in HEK293 cells (AID 720680)
[10] = qHTS assay to test for compound auto fluorescence at 460 nm (blue) in HEK293 cell free culture (AID 720681)
Summary of the method: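 Blue fluorescence (Ex 405/Em 460 nm, triamterene-equivalent) was read immediately after pin transfer of compound or DMSO into medium (DMEM, 10% FBS) without cells.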

[11] = qHTS assay to test for compound auto fluorescence at 535 nm (green) in HEK293 cell free culture (AID 720682)
Summary of the method: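 Compounds were pin-transferred into cell-free DMEM with 10% FBS, and green fluorescence was read at excitation 485 nm and emission 535 nm. Intensities were expressed as fluorescein-equivalent values.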

[12] = qHTS assay to test for compound auto fluorescence at 590 nm (red) in HEK293 cell free culture (AID 720683)
Summary of the method: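 Red-channel autofluorescence of compounds in culture medium (DMEM, 10% FBS), no cells, measured at 540/590 nm. Rose Bengal sodium is the reference fluorophore for equivalence.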

[13] = qHTS assay to test for compound auto fluorescence at 590 nm (red) in HepG2 cell free culture (AID 720684)
Summary of the method: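 Cell-free; medium MEM + 10% FBS; compound or DMSO added by pintool; read Ex 540/Em 590 nm; Rose Bengal sodium as red reference fluorophore.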

[14] = qHTS assay to test for compound auto fluorescence at 460 nm (blue) in HepG2 cell free culture (AID 720685)
Summary of the method: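 Cell-free plates of MEM plus 10% FBS received 23 nL compound or DMSO vehicle; blue-channel (405/460 nm) intensity scored against triamterene as reference fluorophore.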

[15] = qHTS assay to test for compound auto fluorescence at 535 nm (green) in HepG2 cell free culture (AID 720686)
[16] = qHTS assay to test for compound auto fluorescence at 460 nm (blue) in HepG2 cells (AID 720687)
Summary of the method: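 Blue-channel autofluorescence (Ex/Em 405/460 nm, triamterene-equivalent) was measured after 1 hr compound exposure at 37 C, 5% CO2. Cells were HepG2, plated overnight at 37 C in MEM plus 10% FBS.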

[17] = target: Glucocorticoid receptor (Homo sapiens) (UniProt P04150); assay: qHTS assay to identify small molecule agonists of the glucocorticoid receptor (GR) signaling pathway (AID 720691; active means well fitted activation curve with a large enough effect in the signal ratio in the repeat runs, not every such curve was filed as active; the % refers to the signal ratio); conditions: GR-bla HeLa, beta-lactamase reporter ratio, 18 h; activation: at 62.4 µM (top of the series) unless noted
Summary of the method: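 HeLa GR-bla reporter line; cells pre-incubated 4 h, compound in DMSO 18 h at 37 C; LiveBLAzer B/G FRET substrate 2 h RT; fluorescence intensity read-out.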

[18] = target: Glucocorticoid receptor (Homo sapiens) (UniProt P04150); assay: qHTS assay to identify small molecule antagonists of the glucocorticoid receptor (GR) signaling pathway (AID 720692; active means well fitted inhibition curve with a large enough effect in the signal ratio in the repeat runs, not every such curve was filed as active; the % refers to the signal ratio)
Summary of the method: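 Read-out: beta-lactamase FRET substrate fluorescence, 2 h at room temperature, in HeLa cells stably carrying a GRE-driven bla reporter. Compounds were co-incubated with 5 nM dexamethasone agonist (final) for 18 h at 37 C.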

[19] = qHTS assay to test for compound auto fluorescence at 590 nm (red) in HepG2 cells (AID 720674)
Summary of the method: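 Red autofluorescence (Ex/Em 540/590 nm, Rose Bengal sodium equivalents) was measured in HepG2 cells, 2,000 per well in MEM plus 10% FBS, plated overnight at 37 C. Readings were taken 1 hr after adding 23 nL compound or DMSO, at 37 C and 5% CO2.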

[20] = qHTS assay for small molecule disruptors of the mitochondrial membrane potential (AID 720635); further: potency means the concentration at half of the fitted maximal effect
Summary of the method: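 Mitochondrial membrane potential tracked with Mito-MPS dye, red aggregates (ex 540/em 590 nm) against green monomers (ex 490/em 535 nm). Compound treatment 1 hr at 37C, dye 30 min in HepG2.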

Chain of Glucocorticoid receptor (Homo sapiens) (P04150 whole entry, looked up): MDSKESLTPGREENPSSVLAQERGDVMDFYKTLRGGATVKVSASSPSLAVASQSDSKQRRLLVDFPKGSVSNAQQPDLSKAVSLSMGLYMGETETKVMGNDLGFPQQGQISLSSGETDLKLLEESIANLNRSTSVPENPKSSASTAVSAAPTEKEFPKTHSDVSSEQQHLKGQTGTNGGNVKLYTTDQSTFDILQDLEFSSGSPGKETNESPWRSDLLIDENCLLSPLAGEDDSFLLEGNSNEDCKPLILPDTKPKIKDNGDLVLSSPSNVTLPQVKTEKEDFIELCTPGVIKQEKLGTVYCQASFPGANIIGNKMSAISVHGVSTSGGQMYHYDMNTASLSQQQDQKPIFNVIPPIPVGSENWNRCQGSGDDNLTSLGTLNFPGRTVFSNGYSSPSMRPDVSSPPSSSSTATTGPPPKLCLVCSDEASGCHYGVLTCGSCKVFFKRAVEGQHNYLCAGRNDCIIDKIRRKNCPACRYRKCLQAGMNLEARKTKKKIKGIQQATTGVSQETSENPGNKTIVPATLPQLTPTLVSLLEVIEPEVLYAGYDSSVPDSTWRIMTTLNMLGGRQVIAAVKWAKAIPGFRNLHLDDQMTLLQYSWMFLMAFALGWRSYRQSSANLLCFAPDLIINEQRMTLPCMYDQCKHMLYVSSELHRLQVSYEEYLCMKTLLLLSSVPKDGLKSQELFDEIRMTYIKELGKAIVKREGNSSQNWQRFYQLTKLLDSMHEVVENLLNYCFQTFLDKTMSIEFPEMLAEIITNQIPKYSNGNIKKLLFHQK

CCCCCCCN
Potency [1]: inactive
Potency [2]: inactive
Potency [3]: inactive
Potency [4]: inactive
Potency [5]: inactive
Potency [6]: inactive
outcome [7]: inactive
Potency [8]: inactive
outcome [9]: inactive
outcome [10]: inactive
outcome [11]: inactive
Potency [12]: inactive
Potency [13]: inactive
outcome [14]: inactive
Potency [15]: inactive
outcome [16]: inactive
Potency [17]: inactive
Potency [18]: inactive

Nc1cccc(S(=O)(=O)c2cccc(N)c2)c1
Potency [1]: inactive
Potency [2]: inactive
Potency [3]: inactive
Potency [4]: inactive
Potency [5]: inactive
Potency [19]: inactive
Potency [6]: inactive
Potency [8]: inactive
outcome [9]: inactive
outcome [10]: inactive
outcome [11]: inactive
Potency [12]: inactive
Potency [13]: inactive
outcome [14]: inactive
Potency [15]: inactive
outcome [16]: inactive
Potency [17]: inactive
Potency [18]: inactive

COc1ccc(C(=O)c2ccc(OC)cc2O)c(O)c1
Potency [1]: 19.5 µM (active)
Potency [2]: inactive
Potency [3]: inactive
Potency [4]: inactive
Potency [20]: 6.16 µM (active)
Potency [19]: inactive
Potency [6]: inactive
outcome [7]: inactive
Potency [8]: inactive
outcome [9]: inactive
outcome [10]: inactive
outcome [11]: inactive
Potency [12]: inactive
Potency [13]: inactive
outcome [14]: inactive
Potency [15]: inactive
outcome [16]: inactive

O=C1OC(=O)C2C3C=CC(C3)C12 (stereo not given)
Potency [1]: inactive
Potency [2]: inactive
Potency [3]: inactive
Potency [5]: inactive
Potency [20]: inactive
Potency [19]: inactive
Potency [6]: inactive
outcome [7]: inactive
Potency [8]: inactive
outcome [9]: inactive
outcome [10]: inactive
Potency [12]: inactive
Potency [13]: inactive
outcome [14]: inactive
Potency [15]: inactive
outcome [16]: inactive

CCCCCCCCO[C@@H]1O[C@H](CO)[C@@H](O)[C@H](O)[C@H]1O
Potency [1]: inactive
Potency [2]: inactive
Potency [4]: inactive
Potency [5]: inactive
Potency [19]: inactive
Potency [6]: inactive
outcome [7]: inactive
Potency [8]: inactive
outcome [9]: inactive
outcome [10]: inactive
Potency [12]: inactive
Potency [13]: inactive
outcome [14]: inactive
Potency [15]: inactive
outcome [16]: inactive
Potency [18]: inactive

CC1=CCCC(C)(C)C12CCC(C)O2 (stereo not given)
Potency [1]: inactive
Potency [2]: inactive
Potency [5]: inactive
Potency [19]: inactive
Potency [6]: inactive
outcome [7]: inactive
Potency [8]: inactive
outcome [9]: inactive
outcome [10]: inactive
outcome [11]: inactive
Potency [12]: inactive
Potency [13]: inactive
outcome [14]: inactive

C=C1[C@H]2CC[C@@H]3[C@H]2C(C)(C)CCC[C@]13C
Potency [1]: inactive
Potency [2]: inactive
Potency [4]: inactive
Potency [5]: inactive
Potency [6]: inactive
outcome [7]: inactive
Potency [8]: inactive
outcome [9]: inactive
outcome [10]: inactive
outcome [11]: inactive
Potency [12]: inactive
Potency [13]: inactive
outcome [14]: inactive
Potency [15]: inactive
outcome [16]: inactive
Potency [17]: inactive
Potency [18]: inactive

CC(=O)c1ccc2c(c1)N(CCCN1CCC(CCO)CC1)c1ccccc1S2
Potency [1]: inactive
Potency [2]: inactive
Potency [3]: inactive
Potency [5]: inactive
fluorescence, relative to Rose Bengal [19]: -0.311% [at 18.6 µM]
fluorescence, % of fluorescein control [6]: 0.043% [at 18.6 µM]
fluorescence, % of triamterene [7]: -0.0315% [at 18.6 µM]
fluorescence, % of fluorescent control [8]: -0.278% [at 18.6 µM]
fluorescence, % of fluorescein [9]: -0.0765% [at 18.6 µM]
fluorescence, % of fluorescent control [10]: -0.0632% [at 18.6 µM]
activity change [11]: -0.164% [at 18.6 µM]
fluorescence, % of fluorescent control [12]: -0.134% [at 18.6 µM]
fluorescence, % of Rose Bengal [13]: 0.583% [at 18.6 µM]
fluorescence, % of fluorescent control [14]: -0.0052% [at 18.6 µM]
fluorescence, % of fluorescent control [16]: -0.011% [at 18.6 µM]
Potency [17]: inactive
Potency [18]: inactive

C[N+](C)(C)CCOC(=O)CCC(=O)OCC[N+](C)(C)C
Potency [1]: inactive
Potency [2]: inactive
Potency [5]: inactive
Potency [20]: inactive
Potency [19]: inactive
Potency [6]: inactive
outcome [7]: inactive
Potency [8]: inactive
outcome [9]: inactive
outcome [10]: inactive
outcome [11]: inactive
Potency [12]: inactive
Potency [13]: inactive
outcome [14]: inactive
Potency [15]: inactive
Potency [17]: inactive

Clc1ccc(Cn2c(CN3CCCC3)nc3ccccc32)cc1
Potency [1]: inactive
Potency [2]: inactive
Potency [4]: inactive
Potency [5]: inactive
fluorescence, relative to Rose Bengal [19]: -0.15% [at 18.6 µM]
fluorescence, % of fluorescein control [6]: 0.097% [at 18.6 µM]
fluorescence, % of triamterene [7]: 0.123% [at 18.6 µM]
fluorescence, % of fluorescent control [8]: 0.574% [at 18.6 µM]
fluorescence, % of fluorescein [9]: 0.026% [at 18.6 µM]
fluorescence, % of fluorescent control [10]: -0.0089% [at 18.6 µM]
activity change [11]: -0.0526% [at 18.6 µM]
fluorescence, % of fluorescent control [12]: 0.147% [at 18.6 µM]
fluorescence, % of Rose Bengal [13]: -0.0239% [at 18.6 µM]
fluorescence, % of fluorescent control [14]: 0.0634% [at 18.6 µM]
fluorescence, % of fluorescein control [15]: -0.0084% [at 18.6 µM]
fluorescence, % of fluorescent control [16]: 0.0474% [at 18.6 µM]
Potency [17]: inactive

COC(C)(C)CCO
Potency [1]: inactive
Potency [2]: inactive
Potency [4]: inactive
Potency [5]: inactive
Potency [20]: inactive
Potency [19]: inactive
Potency [6]: inactive
outcome [7]: inactive
Potency [8]: inactive
outcome [9]: inactive
outcome [10]: inactive
Potency [12]: inactive
Potency [13]: inactive
outcome [14]: inactive
Potency [15]: inactive
outcome [16]: inactive
Potency [17]: inactive
Potency [18]: inactive

NC(=O)C(c1ccccc1)(c1ccccc1)[C@@H]1CCN(CCc2ccc3c(c2)CCO3)C1
Potency [1]: inactive
Potency [2]: inactive
Potency [4]: inactive
Potency [5]: inactive
Potency [19]: inactive
Potency [6]: inactive
outcome [7]: inactive
Potency [8]: inactive
outcome [10]: inactive
outcome [11]: inactive
Potency [12]: inactive
Potency [13]: inactive
outcome [14]: inactive
Potency [15]: inactive
outcome [16]: inactive
Potency [17]: inactive
Potency [18]: inactive

Cc1ncc(CO)c(C=O)c1O
Potency [1]: inactive
Potency [2]: inactive
Potency [4]: inactive
Potency [5]: inactive
Potency [20]: inactive
Potency [19]: inactive
Potency [6]: inactive
outcome [7]: inactive
Potency [8]: inactive
outcome [9]: inactive
outcome [10]: inactive
outcome [11]: inactive
Potency [12]: inactive
Potency [13]: inactive
outcome [14]: inactive
Potency [15]: inactive
outcome [16]: inactive
Potency [17]: inactive
Potency [18]: inactive

CC(=O)OC[C@H]1O[C@@H](n2ncc(=O)[nH]c2=O)[C@H](OC(C)=O)[C@@H]1OC(C)=O
Potency [1]: 1.88 µM (active)
Potency [2]: inactive
Potency [4]: inactive
Potency [5]: inactive
Potency [20]: inactive
Potency [6]: inactive
outcome [7]: inactive
Potency [8]: inactive
outcome [9]: inactive
outcome [10]: inactive
outcome [11]: inactive
Potency [12]: inactive
Potency [13]: inactive
outcome [14]: inactive
Potency [15]: inactive
outcome [16]: inactive
